Screening results: PubChem, National Center for Advancing Translational Sciences (NCATS)
In the library only some 2.4% were active in any assay of this set; here they are far more common.
D2 PAM-1 – positive allosteric modulators of human D2 dopamine receptor; P14416; HEK293 T-REx D2, calcium flux, EC20 dopamine potentiation; potentiation, % at 10 µM; actives 0.34% (n = 340,000); AID 485347;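 active = potentiation over 3 SD above the plate norm, cut at about 30% in these data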
Target sequence (P14416 whole entry, looked up): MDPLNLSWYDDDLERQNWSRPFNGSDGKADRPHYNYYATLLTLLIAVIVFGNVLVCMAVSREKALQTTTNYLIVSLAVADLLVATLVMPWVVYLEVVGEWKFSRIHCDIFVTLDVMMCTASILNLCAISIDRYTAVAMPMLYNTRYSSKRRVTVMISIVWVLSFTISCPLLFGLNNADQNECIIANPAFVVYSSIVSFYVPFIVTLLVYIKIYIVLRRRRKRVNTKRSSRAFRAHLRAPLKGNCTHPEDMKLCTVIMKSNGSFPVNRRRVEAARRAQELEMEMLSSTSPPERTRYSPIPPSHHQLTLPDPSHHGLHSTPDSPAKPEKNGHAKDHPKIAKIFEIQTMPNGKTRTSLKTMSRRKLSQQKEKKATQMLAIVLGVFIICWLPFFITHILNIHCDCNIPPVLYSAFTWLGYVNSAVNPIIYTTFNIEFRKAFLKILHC
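Potentiation of an EC20 dopamine calcium response measured kinetically over 180 s, after a preceding 180 s compound-only read flagging agonists. Cells: inducible Hek293 Trex D2 line, 4000/well, cultured overnight at 30 C before dye loading.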
D2 antag – D2 dopamine receptor (human) antagonism; inhibition, % at 10 µM; HEK293 TREx D2 cells, calcium flux, dopamine EC80; P14416; AID 485344; actives 2% (n = 340,000); in the data active = inhibition above about 30%; inactive = below that, where a call was filed
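Tetracycline-induced HEK293 T-REx cells expressing D2 force-coupled to calcium signalling were dye-loaded, exposed to compound for 180 s, then challenged with an EC80 of dopamine; calcium flux was followed kinetically for a further 180 s.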
D2 PAM-2 – human D2 receptor positive allosteric modulation | DiscoveRx D2 beta-arrestin cells, luminescence, 90 min; 100% = 57 uM dopamine signal | potentiation, % (test concentration not listed) | actives 0.23% (n = 360,000); in the data active = potentiation above about 50%; inconclusive = mostly about 30% to 49%
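PathHunter beta-arrestin assay in DiscoveRx D2 cells. Compounds were added with an EC20 of dopamine (50 nM final) for 90 min at 37 deg C. Luminescence was read 1 h after detection reagent, with 57 uM dopamine as the EC100 control.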
D2 ag-1 – human D2 receptor agonism in beta-arrestin assay. AID 624465. P14416. activation, % (no concentration beside the values). actives 0.084% (n = 360,000). DiscoveRx PathHunter D2 beta-arrestin, luminescence, 90 min; 100% = 57 uM dopamine signal; in the data active = activation above about 40%; inconclusive = between about 15% and that limit
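DiscoveRx PathHunter D2 beta-arrestin cells (2,100/well) attached overnight, then compound-stimulated 90 min at 37 C in HBSS/10 mM HEPES/0.1% Tween-20 buffer; beta-galactosidase complementation read by luminescence after 1 h at ambient temperature. Dopamine 57 uM final (EC100) as control.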
D2 ag-2 – activates the human D2 dopamine receptor | P14416 | HEK293 T-REx D2 cells, calcium flux agonist mode | activation, % at 2 µM | actives 0.53% (n = 340,000) | AID 485358;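 active = activation over 3 SD above normal in the single-dose calcium agonist read, cut at about 30% in these data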
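Agonism scored from kinetic calcium signal (1 read/sec, 180 s) following compound pin transfer, after a 10 s baseline. Cells: HEK293 Trex line expressing inducible D2 receptor coupled to calcium, dye-loaded after overnight culture at 30 C.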
Each line names hits and unclear results; the compound was inactive in the other large screens.

Cc1ccc(CN2C3CCCC2CC(NC(=O)Nc2cccc(F)c2)C3)cc1 (stereo not given)	D2 antag 75
CCC(C)C(NC(=O)CCCNC(=O)CCC(=O)OC1O[C@H]2OC3(C)CC[C@H]4[C@H](C)CCC(C1C)C24OO3)C(=O)O (stereo not given in full)	none (no result: D2 PAM-2, D2 ag-1)
CN1C(=O)N(C)C(=O)C2(Sc3ccccc3C2=O)C1=O	none
COc1ccc(CN2CCCC(C(=O)c3sccc3C)C2)cc1O (stereo not given)	D2 antag 41
CNC(C)Cc1ccccc1Sc1ccc(O)cc1 (stereo not given)	D2 antag 67
CN(C)P1(N(C)C)=Nc2c(c(N)nn2C)C(c2ccccc2)=N1	D2 antag 31
COc1c(O)cc2c(c1OC)-c1ccc(SC)c(=O)cc1C(NC(C)=O)CC2 (stereo not given)	none (no result: D2 PAM-1, D2 antag, D2 ag-2)
CN1CC[C@]2(c3cccc(O)c3)Cc3nc4ccccc4cc3C[C@H]2C1	D2 antag 40 (no result: D2 PAM-2, D2 ag-1)
N#CC(C#N)=Cc1ccc(O)c(O)c1	none
C/C=C(\C)C(=O)OC1C(C)=C2C(C1OC(=O)CCCCC)C(C)(OC(C)=O)CC(OC(=O)CCC)C1(O)C2OC(=O)C1(C)O (stereo not given)	D2 antag 36, D2 ag-2 66 (no result: D2 PAM-2, D2 ag-1)
COc1ccc(-c2nc(CN3C(=O)CN=C(c4ccccc4)c4ccccc43)c(C)o2)cc1	none (no result: D2 antag, D2 PAM-2, D2 ag-1, D2 ag-2)
CC/C(=N\Nc1cccc2ccccc12)c1c(O)[nH]c(=O)[nH]c1=O	D2 PAM-2 55, D2 ag-1 inconclusive
Fc1ccc(CN2CCN(c3ccc(Cl)cc3)CC2)cc1	none
Cc1sc2ncn(CC(=O)N3CCC4(CC3)OCCO4)c(=O)c2c1C	D2 PAM-1 30
CCNc1cc(N2CCNCC2)ccc1[N+](=O)[O-]	D2 antag 35 (no result: D2 PAM-2, D2 ag-1)
Cc1ccc(-n2c(/C=C/c3ccc(Br)s3)nc3ccccc3c2=O)cc1C	none (no result: D2 antag, D2 PAM-2, D2 ag-1)
Cc1ccc(C2SCC(=O)Nc3c2c(=O)[nH]n3C2CCOC(C)(C)C2)cc1 (stereo not given)	D2 antag 37
CCCCc1nc2ccccc2c(=O)n1-c1cccc(OC)c1	none (no result: D2 antag, D2 PAM-2, D2 ag-1)
O=C1NC(=O)[C@]2(Cc3ccccc3N3CCN(c4ccccc4)CC32)C(=O)N1Cc1ccccc1 (stereo not given in full)	D2 antag 40, D2 ag-1 inconclusive, D2 ag-2 35
COc1ccc2c(CN3CC=C(c4ccccc4)CC3)cc(=O)oc2c1	none
CC1=CC(=O)C2=C(C)CC(O)C3C(C)C(=O)OC3C12 (stereo not given)	D2 antag 35
CCOc1ccc(CN(CCc2ccc3c(c2)OCO3)Cc2ccc(OC)c(Br)c2)cc1	none (no result: D2 antag, D2 PAM-2, D2 ag-1)
Cc1ccc(CN2C3CCCC2CC(NC(=S)NCc2ccccc2)C3)cc1 (stereo not given)	D2 antag 104
c1ccc2cc(CC3=NCCN3)ccc2c1	none
Cc1cccc(CN2CCN(c3ccc(Cl)cc3)CC2)c1	D2 antag 34
COc1ccc(C(C)=O)cc1CN1CC=C(c2ccccc2)CC1	D2 antag 78
Cc1ccc(-n2c(/C=C/c3cc(Br)cs3)nc3ccccc3c2=O)cc1	none (no result: D2 antag, D2 PAM-2, D2 ag-1)
COc1ccc(OCC(=O)N2CCN(Cc3cc(=O)n4nc(-c5ccccc5C)sc4n3)CC2)cc1	none (no result: D2 antag, D2 PAM-2, D2 ag-1)
Clc1ccc2c(c1)C(c1ccccc1Cl)=NCc1nnc(N3CCN(CCSc4ccccc4)CC3)n1-2	none
NCCc1c[nH]c2ccc(C(N)=O)cc12	none
CCN(CC)P(=O)(c1n(CC)cc[n+]1CC)N(CC)CC	D2 PAM-1 31
Cc1cccc(-n2c(/C=C/c3c[nH]c4ccccc34)nc3ccccc3c2=O)c1	none (no result: D2 antag, D2 PAM-2, D2 ag-1, D2 ag-2)
COC(=O)C1=C(c2cc3ccccc3s2)C[C@@H]2CC[C@H]1N2C(=O)NC1CC1	none (no result: D2 PAM-1, D2 antag, D2 ag-2)
CN1CC(C(=O)c2ccc(F)cc2)C(c2ccc(F)cc2)C1 (stereo not given)	D2 antag 100
COc1cc(CN2CC=C(c3ccc(F)cc3)CC2)cc(OC)c1	D2 antag 81
Cc1ccc(C)c(-n2c(C)nc3ccccc3c2=O)c1	none
O=C(Nc1ccccc1C(F)(F)F)c1cccn(Cc2ccccc2)c1=O	none (no result: D2 antag, D2 PAM-2, D2 ag-1)
N#CC1c2ccccc2-n2nncc2CN1C(=O)c1ccccc1F (stereo not given)	none (no result: D2 PAM-1, D2 antag, D2 ag-2)
COc1cc2c(cc1O)[C@@H]1Cc3ccc(OC)c(O)c3CN1CC2	D2 antag 75
CCCCc1ccc(NC(=O)c2cccn(Cc3ccc(Cl)cc3)c2=O)cc1	none (no result: D2 antag, D2 PAM-2, D2 ag-1, D2 ag-2)
COc1cc(C)cc(CN2CC=C(c3ccccc3)CC2)c1O	D2 antag 88
S=C(NCCc1ccccc1)N1Cc2ccccc2-n2nncc2C1	none (no result: D2 PAM-1, D2 antag, D2 ag-2)
Cc1cc(OCC(=O)N2CCN(CCc3ccccn3)CC2)cc(C)c1Cl	none (no result: D2 PAM-1, D2 antag, D2 PAM-2, D2 ag-1)
Cc1ccccc1CN1C(=O)C(C)N=C(c2ccccc2)c2ccccc21 (stereo not given)	none (no result: D2 antag, D2 PAM-2, D2 ag-1)
Cc1[nH]c2ccccc2c1CCCNC1CCCCC1	D2 antag 39
O=C(CCCN1CCC2(CC1)C(=O)NCN2c1ccccc1)c1ccc(F)cc1	D2 antag 71, D2 ag-2 76 (no result: D2 PAM-1, D2 PAM-2, D2 ag-1)
COC(COC(N)=O)C1=C(N2CC2)C(=O)C(C)=C(N2CC2)C1=O (stereo not given)	D2 PAM-2 72, D2 ag-1 inconclusive (no result: D2 PAM-1, D2 antag, D2 ag-2)
CCC1(c2ccccc2)C(=O)N(C)C(=O)N(C)C1=O	D2 antag 34
CSc1ncc(C(=O)Nc2ccc(Cl)cc2C(=O)c2ccccc2)c(C)n1	none (no result: D2 antag, D2 PAM-2, D2 ag-1)
C1=C(c2c[nH]c3ccccc23)CCN(Cc2ccccc2)C1	D2 antag 70
O=C(CCc1nc(C2=CCN(Cc3cccc(Cl)c3)CC2)no1)Nc1ccccc1F	none (no result: D2 antag, D2 PAM-2, D2 ag-1)
CC(C)NC(C)C(=O)c1ccc2ccccc2c1 (stereo not given)	D2 antag 46
CSc1ccc(C(=O)C2CCCN(CCCn3cccn3)C2)cc1 (stereo not given)	D2 antag 36
O=[N+]([O-])NC1=NCCN1Cc1ccc(Cl)nc1	none
CC1(C)OC(c2ccccc2)=C/C(=C/C=C2C(=O)NC(=S)NC2=O)O1	D2 antag 63
COc1ccc2ccc(O)c(CN3CC=C(c4ccccc4)CC3)c2c1	none
CC1(C)CSC(Nc2ccc(F)c(Cl)c2)=N1	D2 PAM-1 32
Cn1c(=O)n(C)c2cc(CNCCc3ccccc3F)ccc21	none (no result: D2 antag, D2 PAM-2, D2 ag-1)
O=C(Nc1cc(C(F)(F)F)cc(C(F)(F)F)c1)c1cccn(Cc2ccccc2Cl)c1=O	none (no result: D2 antag, D2 PAM-2, D2 ag-1)
